These results are taken from PubChem BioAssay AID651635 (National Center for Advancing Translational Sciences (NCATS), 2012).

Out of some 400,000 compounds screened, about 1,900 (0.47%) were called active. Entries that show only a call come without a potency. Not shown: some 14% with an inconclusive outcome. Calls follow the shape of the dose curve; as a rule, active = well fitted cell-killing curve with a large enough effect; inconclusive = small, poorly fitted or top-dose-only effect, or effect the other way; inactive = no such curve, though single readings can be large or run the other way. Only a selection was taken, and actives are over-represented in it overall.
Potency is read from the fitted curve at half-maximal effect.

The assay is described as follows: Viability Counterscreen for Primary qHTS for Inhibitors of ATXN expression. Also: nearly all actives have a fitted effect of over 40% in size. The settings on record: S2 cells (HEK-293 line with an ATXN2-luciferase reporter) viability, CellTiter-Fluor protease fluorescence, 24 h; series mostly up to 56.7 µM. (The purpose of a counterscreen is to sort out artefacts and off-target activity.)
As to `CCOP(=O)(OCC)C(Cc1ccccc1)N=C(c1ccccc1)c1ccccc1` (stereo unspecified), the Potency result is “inactive”. As for `CS(=O)(=O)NC(=O)CCC/C=C\C[C@H]1C(=O)C[C@@H](O)[C@@H]1/C=C/[C@H](O)COc1ccccc1`, the entry is “inactive”; as for `C/C(=N\NC(=O)c1ccccc1F)c1ccccn1`, 7.94 µM (active). `COc1cc(C)c(CN2CCc3nnc(C(C)NC(=O)c4cccnc4)n3CC2)cc1C` (stereo unspecified): the Potency result is “inactive”. As for `COC(=O)c1cc(OC)ccc1-c1ccc(OC)cc1`, the entry is “inactive”; as for `Nc1ncnc2c1ncn2[C@@H]1O[C@H](CNC(=O)[C@H](N)Cc2cccnc2)[C@@H](O)[C@H]1O`, “inactive”. As to `CC(C)(C)C1CCc2c(sc(NC(=O)c3ccccc3F)c2C(=O)N2CCCCC2)C1` (stereo unspecified), the Potency entry is “inactive”.

`CCC1(C2CCN(Cc3cccnc3)CC2)NC(=O)N(CC2COc3ccccc3O2)C1=O` (stereo unspecified): the Potency result is “inactive”. As for `CN1CCCCCC1C(=O)NCCN1Cc2ccccc2OC(c2ccsc2)C1` (stereo unspecified), the entry is “inactive”; as for `COc1ccc(-c2cc(NC=O)c3ncc(-c4ccccc4)n3c2)cc1OC`, “inactive”. With `O=[N+]([O-])c1c(NCCO)cc(Sc2nc3ccccc3s2)c2nonc12` the figure was 20 µM (active); with `CC(=O)O[C@H]1CC[C@@]2(C)C(=CC[C@@H]3[C@@H]2CC[C@]2(C)C(c4cccnc4)=CC[C@@H]32)C1`, “inactive”. With `CCc1ccccc1NC(=O)[C@@H]1CCC(=O)N1C1OC(=O)c2c1ccc(OC)c2OC` (stereo partly specified) the entry was “inactive”; with `COc1cc(=O)n2c(c1C(=O)N(C)Cc1nonc1C)CCN(C(=O)c1ccc(C)cc1C)CC2`, “inactive”; with `COc1cc(Cn2c3ccc(NC(=O)CC(C)c4ccccc4)cc3c(=O)n2C)ccc1F` (stereo unspecified), “inactive”. As to `Cn1nccc1C(=O)NCC1CCC2(CCN(Cc3c(O)ccc4ccccc34)CC2)O1` (stereo unspecified), the Potency entry is “inactive”. With `C=C1C(=CC=C2CCC[C@]3(C)[C@@H]([C@H](C)C=C[C@H](C)C(C)C)CC[C@@H]23)C[C@@H](O)C[C@@H]1O` the entry was “inactive”. Consider `O=C(CCc1ccc(O)cc1)NN=Cc1cc(Br)ccc1O`, for which the Potency entry is “inactive”. With `CCOC(=O)N1CCN(S(=O)(=O)c2ccc(OC)cc2)CC1` the entry was “inactive”; with `COc1ccc(C(N)c2csc(NC(=O)Nc3cccc(C(F)(F)F)c3)n2)cc1` (stereo unspecified), 17.8 µM (active).

On to `CC(=O)Oc1ccccc1C(=O)Nc1ncc([N+](=O)[O-])s1`, for which the Potency was 39.8 µM (active). As for `COc1ccc(-c2cc(C)nc3nc(N)nn23)cc1`, the entry is “inactive”; as for `CC(=O)Nc1ccc(C=CC(=O)c2ccc([N+](=O)[O-])cc2)cc1`, “inactive”. For the compound `Cc1ccc2c(C)nc(N3CCCC(C(=O)NC(C)(C)CO)C3)nc2c1` (stereo unspecified), the Potency result is “inactive”.

For `COc1ccc(C(O)c2nc(-c3ccc(OC)nc3)cs2)cc1` (stereo unspecified), the Potency result was “inactive”. As for `CCOc1ccc(-c2n[nH]c3c2C(c2ccccc2OC)N(c2ccc(Br)cc2)C3=O)cc1` (stereo unspecified), the entry is “inactive”. With `CCCCOc1ccc(CN2C(=O)C(=O)c3cc(Br)cc(C)c32)cc1OC` the figure was 25.1 µM (active); with `COC(=O)C1CCCCN1Cc1ccc2c(c1)CN(Cc1cc(OC)c3c(c1)OCO3)CCO2` (stereo unspecified), “inactive”; with `C/C(=N\NC(=O)Cc1ccc(Cl)cc1)c1ccccn1`, 5.62 µM (active). As for `N#Cc1ccc(-c2nc3c(Cl)cc(C(F)(F)F)cn3c2Cc2ccccc2C(F)(F)F)cc1`, the entry is “inactive”.

Take `Cc1cccc(Cc2c(C)nc3nc(SCc4ccccc4Cl)nn3c2C)c1`: the Potency entry is “inactive”. For the compound `COC(=O)CCCCCN1C(=O)NC(c2ccc(-c3ccccc3)cc2)C(C(=O)OCc2ccccc2)=C1C` (stereo unspecified), the Potency result was “inactive”. As for `Cc1ccc(-c2ccnc(-n3ncc(C(=O)N(C)Cc4cccc5ncccc45)c3C3CC3)n2)o1`, the entry is “inactive”; as for `O=C(Nc1ccc(Cl)cc1)C1Cc2c(-c3ccc4c(c3)OCO4)ccnc2O1` (stereo unspecified), “inactive”; as for `C=CCC[C@@H](Cc1ccc(F)cc1)C(=O)OC[C@H](Cc1c[nH]c2ccccc12)NC(=O)[C@@H](CC=C)CC(=O)N(CCO)Cc1ccccc1`, 5.62 µM (active). As for `Cc1nc2nc(NCc3cccc(Br)c3)[nH]n2c(=O)c1Cc1ccccc1`, the entry is “inactive”; as for `Cc1c(C(=O)Nc2ccccn2)oc2ccc(Br)cc12`, “inactive”. As for `Cc1nnc(C(=O)NC(C)(C)c2nc(C(=O)NCc3ccc(F)cc3)c(O)c(=O)n2C)o1`, the entry is “inactive”.

As to `COC(=O)[C@@H]1C[C@H](NC(=O)c2ccccc2C(F)(F)F)CN1Cc1cccc(O)c1`, the Potency entry is “inactive”.

Take `NC(=O)NC(CC(=O)NNC(=O)c1ccccn1)c1ccc(Cl)cc1` (stereo unspecified): the Potency result is “inactive”. With `O=C(NCCOc1ccccc1)c1ccccc1F` the entry was “inactive”. Turning to `C=CCC[C@H](Cc1ccc(F)cc1)C(=O)OC[C@@H](NC(=O)[C@@H](CC=C)CC(=O)N[C@H](CO)Cc1ccccc1)C(C)(C)C`, the Potency is 31.6 µM (active). With `O=C(O)C(=Cc1ccc([N+](=O)[O-])cc1)CCc1ccccc1` the entry was “inactive”; with `CCOC(=O)[C@]12CCCC=C1N(Cc1cccc3ccccc13)C(=O)[C@H](CC(=O)NCC13CC4CC(CC(C4)C1)C3)C2`, “inactive”; with `COc1ccc2c(c1OC)C(=O)OC2Nc1nc(-c2ccccc2)cs1` (stereo unspecified), 20 µM (active). For `C=CC[C@@H](CC(=O)N[C@H](CO)Cc1ccccc1)C(=O)N[C@@H](COC(=O)[C@@H](CC=C)Cc1ccc(F)cc1)Cc1c[nH]c2ccccc12`, the Potency entry is “inactive”.

`Cc1cc(C(=O)NCC2Cc3cccc(-c4cncnc4)c3O2)c(C)o1` (stereo unspecified): the Potency result was “inactive”.

On to `CC1(C)OC(=O)C2=C(C[C@@H](C3CCCCC3)O[C@@H]2c2ccc(Cl)cc2)O1`, for which the Potency entry is “inactive”. As for `COc1ccc(CS(=O)/C(Cl)=C(/Cl)C(=O)Nc2ccc(OC)nc2)cc1` (stereo unspecified), the figure is 1.89 µM (active); as for `Cc1cc(NS(=O)(=O)c2ccc(NC(=O)c3cccnc3)cc2)nc(C)n1`, “inactive”; as for `COc1cccc(CSc2nc3nc(C)cc(C)n3n2)c1`, “inactive”. As for `O[C@H]1C[C@H](c2ccc(Cl)cc2)N(Cc2cccs2)C[C@@H]1n1cc(C2CC2)nn1`, the figure is 22.4 µM (active); as for `COc1cccc(NC(=O)C2CCN(c3cc(C)nc4c(-c5ccc(Cl)cc5)c(C)nn34)CC2)c1`, “inactive”; as for `COCCCN1CCC(NC(=O)c2cc(Cl)c(N)c3c2OCC3)CC1`, “inactive”. As for `COc1ccc(NC(=O)C2Cc3c(-c4ccc(Cl)cc4)ccnc3O2)cc1` (stereo unspecified), the entry is “inactive”; as for `Cc1cccc(C)c1NC(=O)c1ccc(N)cc1`, “inactive”; as for `CC(C)(c1ccccc1)c1ccc(OCCN2CCCC2)cc1`, “inactive”. For the compound `COc1cccc(CN2CCC3(CC2)c2ccccc2[C@@H](NC(=O)c2ccccc2OC)[C@@H]3O)c1`, the Potency result was “inactive”. With `O=c1cc(O)c(-c2cccc(C(F)(F)F)c2)c(Cl)[nH]1` the entry was “inactive”; with `COc1ccc(NC(=O)C(=O)NCc2ccco2)cc1`, “inactive”. With `O=C(Nc1ccccc1Cl)/C(Cl)=C(\Cl)S(=O)c1ccccc1` (stereo unspecified) the figure was 3.55 µM (active). On to `O=c1cc(COc2cccc(C(F)(F)F)c2)nc2sc3c(n12)CCCC3`, for which the Potency result is “inactive”.

For `CC(C)N=C1CCCC1C(=S)SSC(=S)C1CCCC1=NC(C)C` (stereo unspecified), the Potency was 0.282 µM (active).

With `C/C(CC1CC(C)(C)OC1=O)=N/Nc1nc(-c2ccccc2)cs1` (stereo unspecified), the Potency result was “inactive”. With `COc1cc(=O)n2c(c1C(=O)NC(C)c1ccco1)CCN(C(=O)c1cn3ccc(C)cc3n1)CC2` (stereo unspecified) the entry was “inactive”.

Take `COc1ccc(CCN2C(=O)C(C)=C(C)C2=O)cc1OC`: the Potency result was “inactive”. With `C[C@@H]1CN(Cc2ccc3c(c2)CN(Cc2ccc(Oc4ncccn4)cc2)CCO3)C[C@H](C)O1` the entry was “inactive”; with `COc1cc(NC(=O)c2[nH]cnc2C(N)=O)cc(C(=O)Nc2cccc(C(F)(F)F)c2)c1`, 10 µM (active); with `CCc1ccccc1N1CC(c2nc3ccccc3n2CCCCOc2ccccc2)CC1=O` (stereo unspecified), “inactive”. On to `COc1cc(OC)cc(C(=O)Nc2ccc3nc(Nc4cccc(C(F)(F)F)c4)cc(C)c3c2)c1`, for which the Potency entry was “inactive”. As for `CC1Cc2[nH][nH]c(=O)c2C(C2CCCC2)O1` (stereo unspecified), the entry is “inactive”; as for `CC(=O)Nc1cc(C(=O)N2CCc3c(Cl)cccc3C2)cc2ncn(CCc3ccccn3)c12`, “inactive”. As for `CCCS(=O)(=O)c1ncc(Cl)c(C(=O)Nc2scc(-c3ccccc3)c2C(=O)OCC)n1`, the figure is 15.8 µM (active).

Regarding `COc1ccccc1Cc1c(-c2ccc(Cl)cc2)nc2ccc(Cl)cn12`, the Potency result was “inactive”. As for `COc1cc(=O)n2c(c1C(=O)N(C)Cc1nccs1)CCN(Cc1ccc(Cl)cc1)CC2`, the entry is “inactive”; as for `Cc1oc(-c2cccc(NC(=O)c3ccccc3)c2)nc1CNC(=O)c1cnc2ccccn2c1=O`, “inactive”. With `Cc1cccc(CNC(=O)c2cnn(-c3nccc(-c4ccccc4F)n3)c2C2CC2)n1` the entry was “inactive”; with `C=CC[C@@H](CC(=O)N[C@H](CO)Cc1ccccc1)C(=O)N[C@H](C)COC(=O)[C@@H](CC=C)Cc1ccc(F)cc1`, “inactive”. Regarding `CCOc1ccc(N2CC(c3nc4ccccc4n3CCOc3ccc(OC)cc3)CC2=O)cc1` (stereo unspecified), the Potency result was “inactive”.

For the compound `Cc1ccc(-c2csc(NC3OC(=O)c4ccccc43)n2)cc1` (stereo unspecified), the Potency is 25.1 µM (active). As for `CCOC(=O)[C@]12CCC=C1N(Cc1ccco1)C(=O)[C@H](CC(=O)NCc1cccc(C(F)(F)F)c1)C2`, the entry is “inactive”; as for `COc1ccccc1C(=O)N[C@@H]1c2ccccc2C2(CCN(C(=O)c3csnn3)CC2)[C@H]1OC`, “inactive”; as for `CCC(=O)Nc1ccc(Nc2nc(Cl)nc(Nc3ccc(NC(=O)CC)cc3)n2)cc1`, “inactive”. For the compound `CCOc1ccccc1C(=O)Nc1ccc(S(=O)(=O)N2CCCCC2c2cccnc2)cc1` (stereo unspecified), the Potency result was “inactive”.

As to `CCN1C(=O)N[C@@H](c2ccccc2)C(C(=O)OC)=C1C`, the Potency result is “inactive”. Turning to `COc1ccc(-c2csc(C(O)c3cccc(Cl)c3)n2)cn1` (stereo unspecified), the Potency entry is “inactive”.
